This passage reports activation results from PubChem BioAssay AID2796 (The Scripps Research Institute Molecular Screening Center, 2010).

Among all 320,000 compounds or so, about 8,000 (2.5%) were called active. The sample as a whole holds a higher share of actives than the screen did. A number with no mark means an inactive call. Rule as the data show it: active = activation above about 47%; inactive = the rest.

The target in the assay is Aryl hydrocarbon receptor (Homo sapiens) (UniProt P35869). Kind of assay: AHR activators, primary screen, cell-based, luminescence, luciferase reporter, human (AID 2796).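 Also: 0% = vehicle wells and 100% = reference agonist.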 The note with it: AHR-responsive luciferase reporter cells, at 5 µM, hits give high values. A general note: A reporter such as luciferase makes a cellular process visible.
Sequence of Aryl hydrocarbon receptor (Homo sapiens) (P35869 whole entry, looked up): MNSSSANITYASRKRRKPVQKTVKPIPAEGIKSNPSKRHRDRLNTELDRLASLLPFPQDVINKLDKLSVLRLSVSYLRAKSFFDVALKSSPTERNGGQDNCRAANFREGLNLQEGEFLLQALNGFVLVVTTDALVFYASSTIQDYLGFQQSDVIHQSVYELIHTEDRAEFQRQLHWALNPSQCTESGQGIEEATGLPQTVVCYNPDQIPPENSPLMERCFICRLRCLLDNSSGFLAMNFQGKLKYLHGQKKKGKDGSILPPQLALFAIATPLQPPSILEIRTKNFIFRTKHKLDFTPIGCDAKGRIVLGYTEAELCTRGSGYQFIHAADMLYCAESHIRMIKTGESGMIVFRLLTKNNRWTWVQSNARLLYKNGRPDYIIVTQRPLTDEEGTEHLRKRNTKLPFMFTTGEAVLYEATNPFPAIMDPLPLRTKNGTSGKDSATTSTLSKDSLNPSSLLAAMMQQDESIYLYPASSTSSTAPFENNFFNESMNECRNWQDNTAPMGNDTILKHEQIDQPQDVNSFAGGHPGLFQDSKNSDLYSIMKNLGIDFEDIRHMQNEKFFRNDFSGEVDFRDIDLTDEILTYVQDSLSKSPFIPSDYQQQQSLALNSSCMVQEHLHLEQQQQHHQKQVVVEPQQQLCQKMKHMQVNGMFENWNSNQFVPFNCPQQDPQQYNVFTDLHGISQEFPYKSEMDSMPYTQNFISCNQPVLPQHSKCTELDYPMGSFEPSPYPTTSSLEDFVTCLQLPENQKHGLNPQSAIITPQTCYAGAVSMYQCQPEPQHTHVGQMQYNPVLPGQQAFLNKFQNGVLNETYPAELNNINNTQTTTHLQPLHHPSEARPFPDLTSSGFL
`O=C(O)c1ccccc1C(=O)Nc1nc(-c2ccccc2)cs1`: the activation was 1.84%. As for `CCc1nc(Nc2ccc(NC(C)=O)cc2)c2oc3ccccc3c2n1`, the activation is 5.36%. Next, `Cn1ccnc1-c1nnn(-c2ccc(F)cc2)n1`: -1.09%; `CCOc1ccccc1CN1CCN(C2CCC2)CC1CCO` (stereo unspecified): -2.26%. As to `CC(=O)c1cc2c(cc1N)OCO2`, the activation is 6.34%. Next, `O=C(NCCNc1ccc([N+](=O)[O-])cc1Cl)c1ccccc1F`: -0.69%; `[O-][n+]1c2c(nn1-c1ccc(Cl)c(Cl)c1)-c1nonc1CC2`: 78.5% (active); `Cc1ccsc1C(=O)N[C@@H](C)c1nnc2ccccn12`: 1.3%. The result for `COc1ccc(C(=O)Nc2ccccc2C(=O)N/N=C/c2ccc(O)c(OC)c2)cc1` reads 8.36%; that for `CC(=O)N1CC(C)c2scc(C)[n+]2-c2ccccc21` (stereo unspecified), -2.51%. Next, `CC(C)c1ccc(Nc2ncccc2C#N)cc1`: 56.8% (active); `CN(C)Cc1c(C#N)c2ccccc2n1C`: 1.2%; `COC(=O)c1ccccc1NC(=O)CSc1ccccn1`: 0.37%.

With `O=C(Nc1ccncc1)c1cc2ccccc2o1`, the activation was 0.11%. Next, `CN(C)c1nc(NN)nc(Nc2ccc(F)cc2)n1`: 76.4% (active); `COC(=O)c1ccc(NC(=O)Nc2ccc(C)cc2)cc1`: 1.57%; `COc1cccc(NC(=S)N(CCc2c(C)[nH]c3ccccc23)Cc2ccco2)c1`: 12%.

Turning to `O=C1c2cccc3cccc(c23)C(=O)N1c1cccc(O)c1`, the activation was -1.76%. With `COc1ccc2[nH]c(C(=O)N/N=C/c3cc(OC)c(OC)c(OC)c3)cc2c1`, the activation is 30.9%. The result for `CSc1nc(C)nc2c1c(=O)n(C)c(=O)n2C` reads 7.77%; that for `O=[N+]([O-])c1ccc(F)cc1Oc1nc(-c2cccnc2)nc2ccccc12`, 62.5% (active). The result for `Fc1ccc(-c2ccc(NCCN3CCOCC3)nn2)cc1` reads 2.58%. The result for `CN(CC(=O)Nc1ccc(Cl)cc1)C(=O)c1ccc(COc2ccccc2)cc1` reads 0.65%. Consider `COc1ccc(Nc2nc(-c3ccccc3)cs2)cc1`, for which the activation was 91.8% (active). With `COCCN(Cc1cc2cc3c(cc2nc1Cl)OCO3)C(=O)c1cccc(C)c1`, the activation is 11.9%. Turning to `CN(C)CCCNC(=S)N1CCC(c2nc3ccccc3[nH]2)CC1`, the activation was -0.37%. The result for `O=C(CC1NCCc2ccccc21)Nc1cccc(Cl)c1` (stereo unspecified) reads 8.99%; that for `COc1ccc2sc(-c3ccccc3OC)c(-c3ccc(OCCN4CCCC4)cc3)c2c1`, 1.65%. The result for `Cc1[nH]c2ccccc2c1/C=N/NC(=O)CNC(=O)c1ccc2c(c1)OCO2` reads 18.3%; that for `COc1ccc2c(c1)CCC/C2=N\OC(=O)c1ccccc1F`, 2.52%; that for `O=[N+]([O-])c1ccc2c(c1)Nc1nc3ccccc3nc1N2`, 36.9%. The result for `COCc1nnc(NC(=O)c2ccc3c(c2)OCO3)s1` reads 50% (active); that for `CC(NC(=O)Nc1ccc2c(c1)OCO2)c1ccncc1` (stereo unspecified), 29.5%; that for `CCCCn1c(SCC(=O)N2CCOCC2)nc2c1c(=O)n(C)c(=O)n2C`, 0.02%.

Consider `COC(=O)CN1C(=O)C(O)=C(C(C)=O)C1c1ccc([N+](=O)[O-])cc1` (stereo unspecified), for which the activation is 0.71%. The result for `Cc1ccc(S(=O)(=O)NCC(=O)N(CC(=O)NC(C)(C)C)Cc2cccs2)cc1` reads 3.31%. The result for `COc1ccc2oc(N)c(C=O)c(=O)c2c1` reads -1.38%; that for `CCOCCn1c(-c2ccccc2)nc2ccccc21`, -0.77%; that for `Cc1nn(Cc2ccc(Cl)cc2)c(Cl)c1/C=N/NC(=O)c1cccnc1`, 96.6% (active).

Take `CCOc1ccc(OCc2cccc(C(=O)N(CC)CC)c2)cc1`: the activation is -5.06%. Take `C/C(=N/NC(=O)c1ccc(Br)o1)c1ccc(C)o1`: the activation was 52.7% (active).

On to `O=C(CSc1ccccn1)Nc1nc2c(ccc3ccccc32)s1`, for which the activation is 96.3% (active). As to `COc1cc(OC)cc(-c2sc3ccc(OC)cc3c2-c2ccc3cc[nH]c3c2)c1`, the activation was 13%. The result for `COc1ccc2c(c1)c(C(=O)N/N=C/c1cccs1)c(C)n2C` reads 72.6% (active); that for `Cc1cccc(N2CCN(C(=O)/C=C/c3ccco3)CC2)c1C`, 2.32%; that for `COCc1cc(C)nc(SCC(=O)Nc2cccc(C)c2)c1C#N`, 2.83%.

As for `O=C(c1ccc(N2CCOCC2)c([N+](=O)[O-])c1)N1CCN(S(=O)(=O)c2cccs2)CC1`, the activation is -4.2%. The result for `COc1ccc(N2C(=O)c3cccc4cccc(c34)C2=O)nn1` reads 65% (active); that for `O=[N+]([O-])c1cc(S(=O)(=O)NCCc2ccccn2)ccc1Cl`, -0.28%. Next, `COc1ccc(OC)c(-c2csc(NC(=O)COC(=O)C3CC3)n2)c1`: -1.02%; `C=CCNc1nc(Nc2ccc(Cl)cc2)nc(OC)n1`: 52.8% (active); `O=C(O)c1cccnc1NC1CCCC1`: -0.53%. As for `O=S(=O)(NC1CC1)c1ccc2c3c(cccc13)CC2`, the activation is 1.23%.

`Cc1cc(C)nc(Nc2ncn[nH]2)n1`: the activation was 2.66%. The result for `CC(=O)Oc1ccc(C(=O)Nc2nccs2)cc1` reads 1.87%; that for `Clc1ccc(Nc2nc(-c3cccs3)cs2)nc1`, 96.2% (active). Next, `CN(Cc1ccccc1)C(=O)C(=O)c1cn(CC(=O)N2CCCC2)c2ccccc12`: 0.47%; `Nc1c(N(CCO)C(=O)C2CCCCC2)c(=O)[nH]c(=O)n1Cc1ccccc1`: 0.25%. The result for `CC(C)CNC(=O)C(=O)Nc1ccc(N(C)C)cc1` reads 48% (active); that for `O=C(COC(=O)C1CCCO1)Nc1nc(-c2ccc(F)cc2)cs1` (stereo unspecified), -1.85%; that for `CCCCOc1ccc(NC(=O)CSCC(=O)OCC)cc1`, -0.97%.
